# In PubChem BioAssay AID588849 (Broad Institute, 2011):
# Measured potencies and affinities stand elsewhere. Activity calls are given as the source filed them. No rule for the calls is given here.
# Target: CAAX prenyl protease 2 (Homo sapiens) (UniProt Q9Y256)
# Assay: human Rce1 protease inhibitors, dose response, biochemical, yeast membranes, quenched-peptide fluorescence, cherry-pick (AID 588849)
# Conditions: yeast membrane fractions expressing human Rce1, quenched-peptide fluorescence, 4 h; series mostly up to 10 µM
# Sequence of CAAX prenyl protease 2 (Homo sapiens) (Q9Y256 whole entry, looked up): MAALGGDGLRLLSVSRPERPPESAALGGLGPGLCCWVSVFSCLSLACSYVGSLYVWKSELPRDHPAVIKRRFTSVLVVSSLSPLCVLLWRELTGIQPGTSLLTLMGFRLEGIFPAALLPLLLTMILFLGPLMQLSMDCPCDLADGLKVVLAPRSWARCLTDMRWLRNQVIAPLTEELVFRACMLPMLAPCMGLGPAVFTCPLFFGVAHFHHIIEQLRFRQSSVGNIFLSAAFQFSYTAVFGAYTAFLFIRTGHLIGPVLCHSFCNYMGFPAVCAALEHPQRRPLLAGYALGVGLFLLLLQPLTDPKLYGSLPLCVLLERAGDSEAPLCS
row,SMILES,outcome
1,NC(=O)[C@H]1CC2(CC(c3cccc(NC(=O)COc4ccc(Cl)cc4)c3)=NO2)CN1C(=O)C(c1ccccc1)c1ccccc1 (stereo partly drawn),inactive
2,Cc1cc(OCC(=O)N2CCC(C(=O)O)CC2)c2c(C)cc(=O)oc2c1,inactive
3,Nc1nonc1-n1nnc(C(=O)N/N=C/c2ccoc2)c1CSc1ccccc1,inactive
4,Cc1cc(Cl)c2oc(C(=O)N3CCN(C(=O)c4ccco4)CC3)c(C)c2c1,inactive
5,OC1CCN(C(c2ccc3ncccc3c2)c2nnnn2C2CCCCC2)CC1 (stereo not drawn),inactive
6,CCCCN(CC)CCNC(=O)c1cc2c(-c3ccc(Cl)cc3)nn(C)c2s1,inactive
7,COC(C/C=C\C(=O)[C@H](C)OCc1ccccc1)OC,inactive
8,Cc1cccc(-c2nnc(SCc3ccc(C#N)cc3)n2Cc2ccco2)c1,inactive
9,CCN(CC)CCCNC(=O)CCc1c(C)n(CC)c2cc(-c3ccccc3OC)nn2c1=O,inactive
10,COc1cc2c(cc1OC)C(C)N(C(=O)CCNC(=O)c1ccccc1)CC2 (stereo not drawn),inactive
11,COc1ccc(Br)cc1C(=O)Nc1cc(C)cc(C)c1,inactive
12,CCC(=O)Nc1cc(-c2nn(CC(=O)N3CCCCC3)c(=O)c3ccccc23)ccc1N1CCOCC1,inactive
13,CC(=O)N[C@@H](C)c1nc2ccccc2n1CCCN1CCN(c2nc(-c3ccc(C)cc3)cs2)CC1,inactive
14,Oc1c(N=NC(=S)Nc2ccccc2F)c2ccccc2n1Cc1ccccc1Cl,inactive
15,Cc1ccccc1OC(C)C(=O)N1CCC(Cc2ccccc2)CC1 (stereo not drawn),inactive
16,COc1cccc(-c2csc(N3CCN(C(=O)NC45CC6CC(CC(C6)C4)C5)CC3)n2)c1,inactive
17,CCCNC(=O)c1c(N)n(-c2ccc(S(N)(=O)=O)cc2)c2nc3ccccc3nc12,inactive
18,Cc1cc(C)n2nc(CC(=O)NNC(=O)c3ccc(N(C)C)cc3)nc2n1,inactive
19,CCC1(c2ccccc2)NC(=O)N(CC(=O)Nc2ccc3c(C)cc(=O)oc3c2)C1=O (stereo not drawn),inactive

row,SMILES,outcome
1,CCN(CC)CCNC(=O)CSc1c2c(nc3cc(Cl)ccc13)CCCC2,inactive
2,CCCCNC(=S)NNC(=O)CCn1cc(C)cn1,inactive
3,CCOC(=O)c1cc2c(=O)n3cccc(C)c3nc2n(CC(C)C)c1=NC(=O)c1ccco1,inactive
4,CS(=O)(=O)c1ccc(C(=O)OCC(=O)N(CCc2ccccc2)Cc2ccccc2)cc1,inactive
5,COc1ccc(CSc2ccc(-c3nc4ccccn4c3NCc3ccccc3)cc2OC)cc1,inactive
6,CN1CCN(C(=O)c2ccc(-c3cccs3)s2)CC1,inactive
7,CSC[C@H](NC(=O)COc1cc2c(c3oc(=O)cc(C)c13)CCC(C)(C)O2)C(=O)O,inactive
8,Cc1cc(C)n(-c2nc3ccccc3c(=O)n2OCC(=O)N(C)C)n1,inactive
9,CC1(c2ccc(OCC#N)cc2)C=C(c2ccc(OCC#N)cc2)n2nc(C(F)(F)F)nc2N1 (stereo not drawn),inactive
10,CCCCOC(=O)Nc1nc(C)c(C(=O)OCC)s1,inactive
11,O=C(c1cnc2n(c1=O)CCS2)N1CCN(C(c2ccccc2)c2ccc(Cl)cc2)CC1 (stereo not drawn),inactive
12,CN(C)CCNc1ncnc2oc(-c3ccccc3)c(-c3ccccc3)c12,inactive
13,COc1ccc(N2CCN(C(=O)c3cc(-c4cccs4)nc4ccccc34)CC2)cc1,inactive
14,O=C(Nc1ccccc1)n1ccc(-c2ccc(-n3ccnc3)cc2)n1,inactive
15,O=C(CCNC(=O)N1CC(=O)Nc2ccccc21)NCCc1cccc(F)c1,inactive
16,COc1ccc(C2CC(c3ccc4ccccc4c3)=NN2C(=O)CNC2CCCCC2)cc1 (stereo not drawn),inactive
17,c1ccc(-c2ccc(-c3cn4c(n3)CCC4)cc2)cc1,inactive
18,Cc1ccc(-c2nc(Nc3ccc(N4CCOCC4)cc3)c3ccccc3n2)cc1,inactive
19,N/C(Cc1ccc([N+](=O)[O-])cc1)=N\OC(=O)c1ccc2ccccc2c1,inactive
